Measurements: PubChem BioAssay AID651679 (Broad Institute, 2012)
The other results are listed elsewhere or left out. Values without a mark were called inactive. The rule behind the calls is not given here.

What follows are compounds tested against Adenosylmethionine-8-amino-7-oxononanoate aminotransferase (Mycobacterium tuberculosis (strain ATCC 25618 / H37Rv)) (UniProt P9WQ81) (assay: Mtb BioA enzyme inhibitors, dose response, biochemical, plate reader, cherry-pick samples, set 03 (AID 651679;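 note: top concentration of the dilution series was 10 µM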)). Details: purified BioA enzyme.
Chain of Adenosylmethionine-8-amino-7-oxononanoate aminotransferase (Mycobacterium tuberculosis (strain ATCC 25618 / H37Rv)) (P9WQ81 whole entry, looked up): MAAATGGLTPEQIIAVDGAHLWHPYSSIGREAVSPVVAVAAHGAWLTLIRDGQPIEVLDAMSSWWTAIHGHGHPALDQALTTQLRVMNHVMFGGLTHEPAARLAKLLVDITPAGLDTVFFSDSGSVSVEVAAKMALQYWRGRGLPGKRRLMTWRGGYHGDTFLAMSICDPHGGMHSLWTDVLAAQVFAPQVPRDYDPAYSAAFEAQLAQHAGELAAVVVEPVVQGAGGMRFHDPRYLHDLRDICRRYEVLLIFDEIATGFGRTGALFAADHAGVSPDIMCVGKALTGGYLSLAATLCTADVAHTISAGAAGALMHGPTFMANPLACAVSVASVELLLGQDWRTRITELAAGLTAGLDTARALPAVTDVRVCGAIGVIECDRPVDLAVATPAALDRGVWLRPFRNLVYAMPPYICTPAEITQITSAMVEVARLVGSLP
In the case of C=C(C)CSc1nc(N)c2c3c(sc2n1)CCC3, the max activity is reported as -5.78%.
With CC(=O)CSc1nnc(CSc2ncccn2)n1C1CCCCC1 the max activity was 4.14%.
CCC(CO)Oc1cc(NC(=O)c2cccc(F)c2)c2ncn(C(C)C)c2c1 (stereo not given) was tested, and the max activity was -8.92%.
Cc1nc(=O)c(-c2ccccc2)c(C)n1-c1ccc(Br)cc1 gave a max activity of -5.48% [at 0.08 µM].
CS(=O)(=O)N1[C@H](C(=O)NCc2ccncc2)[C@@H](CO)[C@@H]2Cn3c(ccc(C4=CCCCC4)c3=O)[C@@H]21 was tested, and the max activity was 4.42%.
O=C(CSc1n[nH]c(-c2cccnc2)n1)Nc1ccnc2ccccc12 showed a max activity of -8.45%.
In the case of Cc1nc2nc(SCC(=O)NCc3ccco3)nn2c(C)c1Cc1ccccc1, the max activity is reported as -11.9% [at 0.16 µM].
With Cc1ccc(Cc2c(C)nc3nc(SCC(=O)NCCN4CCOCC4)nn3c2C)cc1 the max activity was -9.07%.
With C=CCn1c(SCc2c(C(=O)OC)sc(N)c2C(=O)OC)nnc1-c1ccc(Cl)cc1 the max activity was -8.75%.
In the case of Cc1c2cnn(CC(=O)NCc3ccccn3)c(=O)c2c(C)n1Cc1ccc(Cl)cc1, the max activity is reported as -3.46% [at 10 µM].
In the case of Cc1c(OC(C)C(=O)NCC2CCC(C(=O)O)CC2)ccc2c1oc(=O)c1ccccc12 (stereo not given), the max activity is reported as -6.87% [at 0.3 µM].
Work on Cn1c(=O)c2c(nc(OCc3cccnc3)n2Cc2ccccc2)n(C)c1=O yielded a max activity of -7.11% [at 0.3 µM].
For CC(=O)c1ccc(N2CCN(C(=O)c3ccc4nc[nH]c4c3)CC2)cc1, the max activity was 5.95% [at 10 µM].
In the case of COCCNC(=O)C[C@H]1CC[C@@H]2[C@H](COc3ccc(NC(=O)Nc4cccc(F)c4)cc3C(=O)N2C)O1, the max activity is reported as 9.1%.
CC(=O)O[C@]1(C(C)=O)CC[C@H]2[C@@H]3C=C(C)C4=CC(=O)CC[C@]4(C)[C@H]3CC[C@@]21C gave a max activity of -6.47% [at 0.6 µM].
Compound CC1(C)CC(=O)C=C(c2ccc3ncccc3c2)C1 has a max activity of -6.7%.
Compound COc1cc(-c2n[nH]c(=S)n2Cc2ccccc2)cc(OC)c1OC has a max activity of -6.94% [at 0.6 µM].
For O=C(c1ccncc1)N1CC[C@@H]2[C@H]1c1cc(Br)ccc1N[C@@H]2CO, the max activity was -4.43%.
Work on O=c1[nH]c(N2CCN(Cc3ccc4c(c3)OCO4)CC2)nc2c1CCCC2 yielded a max activity of -3.93% [at 5 µM].
CCCOc1ccc2c3c(c(=O)oc2c1OCCC)CCC3 gave a max activity of 12.3% [at 1.2 µM].
